Test results taken from PubChem BioAssay AID1159580 (chemical genetic matrix, 2015).
Out of some 5,500 compounds screened, about 2,000 (36%) were called active. Another 18% or so got no clear call; they are omitted. Cut-off read from the data, not from the text of the source: active = normalized growth mostly below about 0.91 (no sharp cut-off); inconclusive = no clear call, values can overlap the other calls; inactive = mostly above about 0.92. Some of the results follow.

Test: chemical genetic growth profiling, strain panel (AID 1159580);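 note: tested at 20 µM; growth read once vehicle control cultures reached saturation at 30 °C; 1 = growth at the plate median or of vehicle wells; lower values mean less growth of the strain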
Conditions: S. cerevisiae deletion strains, growth OD

Measured: normalized growth

CC(=O)Oc1cc2c(c(C)c1OC(C)=O)CC1OC13C2(C)CCC1(C)C2CC(C)(C(=O)O)CCC2(C)CCC13C (configuration not stated)
inactive: locus YAL021C, strain ccr4, hits give low values 0.988 | locus YAL026C, strain drs2, hits give low values 1.04 | locus YAL030W, strain snc1, hits give low values 1.01 | locus YBL061C, strain skt5, hits give low values 1.04 | locus YBR009C, strain hhf1, hits give low values 1 | locus YBR021W, strain FUR4, hits give low values 0.99 | locus YBR023C, strain chs3, hits give low values 1.01 | locus YBR171W, strain sec66, hits give low values 1.02 | locus YBR229C, strain ROT2, hits give low values 1.01 | locus YBR231C, strain swc5, hits give low values 1.04 | locus YBR279W, strain paf1, hits give low values 1.02 | locus YCL011C, strain gbp2, hits give low values 1.01 | locus YCL016C, strain dcc1, hits give low values 1 | locus YCL029C, strain bik1, hits give low values 1.03 | locus YCL069W, strain vba3, hits give low values 1.03 | locus YCR088W, strain abp1, hits give low values 1.01 | locus YDL005C, strain med2, hits give low values 1.02 | locus YDL035C, strain GPR1, hits give low values 0.993 | locus YDL040C, strain nat1, hits give low values 1.02 | locus YDL074C, strain BRE1, hits give low values 1.02 | locus YDL101C, strain DUN1, hits give low values 1.01 | locus YDL185W, strain tfp1, hits give low values 1.04 | locus YDL192W, strain arf1, hits give low values 1.02 | locus YDR001C, strain nth1, hits give low values 1.01 | locus YDR069C, strain doa4, hits give low values 1.01 | locus YDR101C, strain arx1, hits give low values 1.03 | locus YDR137W, strain rgp1, hits give low values 1.02 | locus YDR159W, strain sac3, hits give low values 1.05 | locus YDR162C, strain NBP2, hits give low values 1 | locus YDR195W, strain ref2 1.02 | locus YDR297W, strain sur2, hits give low values 1.02 | locus YDR318W, strain mcm21, hits give low values 1.02 | locus YDR334W, strain swr1, hits give low values 1.01 | locus YDR335W, strain msn5, hits give low values 1.02 | locus YDR388W, hits give low values 1.02 | locus YDR392W, strain spt3, hits give low values 0.919 | locus YDR502C, strain sam2, hits give low values 1.01 | locus YEL003W, strain gim4, hits give low values 1.01 | locus YEL037C, strain rad23, hits give low values 1.01 | locus YEL061C, strain CIN8 (second series), hits give low values 1.02 | locus YEL061C, strain CIN8, hits give low values 1.01 | locus YER015W, strain faa2, hits give low values 1.02 | locus YER016W, strain bim1, hits give low values 1.02 | locus YER110C, hits give low values 1.03 | locus YER111C, strain swi4, hits give low values 1 | locus YER155C, strain BEM2 (second series), hits give low values 1.01 | locus YER155C, strain BEM2, hits give low values 0.99 | locus YER167W, strain BCK2, hits give low values 1.01 | locus YFR010W, strain ubp6, hits give low values 1.03 | locus YGL078C, strain dbp3, hits give low values 0.99 | locus YGL086W, strain mad1, hits give low values 1.02 | locus YGL167C, strain pmr1, hits give low values 1 | locus YGL173C, strain kem1, hits give low values 1.02 | locus YGL227W, strain vid30, hits give low values 1.02 | locus YGL240W, strain doc1, hits give low values 1.02 | locus YGL248W, strain PDE1, hits give low values 0.999 | locus YGL253W, strain hxk2, hits give low values 1.03 | locus YGR135W, strain pre9, hits give low values 1.03 | locus YGR252W, strain gcn5, hits give low values 0.989 | locus YHR013C, strain ard1, hits give low values 1.01 | locus YHR027C, strain rpn1, hits give low values 1.01 | locus YHR030C, strain SLT2, hits give low values 1.02 | locus YHR079C, strain IRE1 (second series), hits give low values 1.04 | locus YHR094C, strain hxt1, hits give low values 1.04 | locus YHR129C, strain ARP1, hits give low values 1.01 | locus YHR142W, strain chs7, hits give low values 1.01 | locus YHR200W, strain rpn10, hits give low values 1.04 | locus YIL066C, strain RNR3, hits give low values 0.998 | locus YIL073C, strain SPO22, hits give low values 1.02 | locus YIL125W, strain kgd1, hits give low values 1.01 | locus YIR030C, strain dcg1, hits give low values 1.04 | locus YJL092W, strain hpr5, hits give low values 1.02 | locus YJL095W, strain BCK1 (second series), hits give low values 1.03 | locus YJL095W, strain BCK1, hits give low values 0.998 | locus YJL115W, strain asf1, hits give low values 1.01 | locus YJL129C, strain trk1, hits give low values 1.02 | locus YJL134W, strain LCB3, hits give low values 1.01 | locus YJL154C, strain vps35, hits give low values 1.01 | locus YJL164C, strain tpk1, hits give low values 0.989 | locus YJL166W, strain qcr8, hits give low values 1.01 | locus YJL168C, strain set2, hits give low values 1.03 | locus YJL187C, strain SWE1 (second series), hits give low values 0.992 | locus YJR043C, strain POL32, hits give low values 1 | locus YKL009W, strain mrt4, hits give low values 0.927 | locus YKL068W, hits give low values 1.03 | locus YKL085W, strain MDH1 (second series), hits give low values 1 | locus YKL085W, strain MDH1, hits give low values 1 | locus YKL160W, strain elf1, hits give low values 1 | locus YKL190W, strain CNB1, hits give low values 1 | locus YKR001C, strain vps1, hits give low values 0.993 | locus YKR026C, strain gcn3, hits give low values 1.02 | locus YKR091W, strain srl3, hits give low values 1.01 | locus YLL001W, strain dnm1, hits give low values 1.03 | locus YLL026W, hits give low values 1.01 | locus YLL041C, strain sdh2, hits give low values 1.01 | locus YLR027C, strain aat2, hits give low values 1.01 | locus YLR039C, strain RIC1, hits give low values 0.893 | locus YLR058C, strain SHM2, hits give low values 1 | locus YLR102C, strain apc9, hits give low values 1.03 | locus YLR221C, strain rsa3, hits give low values 1.03 | locus YLR258W, strain gsy2, hits give low values 1.02 | locus YLR262C, strain YPT6 (second series), hits give low values 1.02 | locus YLR262C, strain YPT6, hits give low values 0.853 | locus YLR268W, strain sec22, hits give low values 1.04 | locus YLR320W, strain mms22, hits give low values 1.03 | locus YLR330W, strain CHS5, hits give low values 1.01 | locus YLR342W, strain FKS1 (second series), hits give low values 1 | locus YLR342W, strain FKS1, hits give low values 1.02 | locus YLR357W, strain rsc2, hits give low values 1.01 | locus YLR370C, strain arc18, hits give low values 1.01 | locus YLR371W, strain rom2, hits give low values 1.05 | locus YLR384C, strain iki3, hits give low values 1 | locus YLR418C, strain cdc73, hits give low values 1 | locus YML016C, strain PPZ1, hits give low values 1.01 | locus YML032C, strain rad52, hits give low values 1.03 | locus YML120C, strain ndi1, hits give low values 1.02 | locus YML124C, strain tub3, hits give low values 1.02 | locus YMR058W, strain fet3, hits give low values 1.03 | locus YMR078C, strain ctf18, hits give low values 1.04 | locus YMR125W, strain sto1, hits give low values 0.985 | locus YMR129W, hits give low values 1.01 | locus YMR205C, strain PFK2, hits give low values 0.988 | locus YMR223W, strain ubp8, hits give low values 1.05 | locus YMR231W, strain pep5, hits give low values 1.01 | locus YMR263W, strain SAP30, hits give low values 1.01 | locus YMR307W, strain GAS1, hits give low values 0.949 | locus YNL067W, strain RPL9B, hits give low values 1 | locus YNL071W, strain lat1, hits give low values 1.01 | locus YNL153C, strain GIM3, hits give low values 1 | locus YNL209W, strain ssb2, hits give low values 0.994 | locus YNL233W, strain BNI4, hits give low values 1.02 | locus YNL248C, strain rpa49, hits give low values 1.06 | locus YNL250W, strain rad50, hits give low values 1.02 | locus YNL271C, strain bni1, hits give low values 1.03 | locus YNL298W, strain CLA4, hits give low values 0.994 | locus YNL307C, strain MCK1, hits give low values 1.03 | locus YNL322C, strain KRE1 (second series), hits give low values 0.994 | locus YNR049C, strain mso1, hits give low values 1.04 | locus YNR052C, strain pop2, hits give low values 1.01 | locus YOL006C, strain TOP1, hits give low values 0.964 | locus YOL012C, strain htz1 1.11 | locus YOL147C, strain pex11, hits give low values 1.04 | locus YOR001W, strain rrp6, hits give low values 1.02 | locus YOR061W, strain CKA2, hits give low values 1.02 | locus YOR069W, strain VPS5, hits give low values 1.01 | locus YOR070C, strain gyp1, hits give low values 1.04 | locus YOR080W, strain dia2, hits give low values 1.02 | locus YOR083W, strain WHI5, hits give low values 1.01 | locus YOR106W, strain vam3, hits give low values 1.01 | locus YOR136W, strain idh2, hits give low values 1.02 | locus YOR144C, strain elg1, hits give low values 1.03 | locus YOR184W, strain ser1, hits give low values 0.994 | locus YOR265W, strain rbl2, hits give low values 1.01 | locus YOR270C, strain vph1, hits give low values 1.05 | locus YOR290C, strain snf2, hits give low values 0.994 | locus YOR316C, strain cot1, hits give low values 1.03 | locus YPL051W, strain arl3, hits give low values 1.02 | locus YPL055C, strain LGE1, hits give low values 1.01 | locus YPL078C, strain atp4, hits give low values 0.99 | locus YPL106C, strain sse1, hits give low values 1.03 | locus YPL240C, strain hsp82, hits give low values 1.01 | locus YPL241C, strain CIN2, hits give low values 1 | locus YPR119W, strain clb2, hits give low values 1.02 | locus YPR141C, strain kar3, hits give low values 1.02 | locus YPR163C, strain tif3, hits give low values 1.04 | locus YPR167C, strain met16, hits give low values 1.02 | strain wtn01, hits give low values 1.01
